Records with an inconclusive call do not appear. Active and inactive are the calls of the source. Calls come from the whole dose curve; as a rule, active = well fitted cell-killing curve with a large enough effect; inconclusive = small, poorly fitted or top-dose-only effect; inactive = no such curve, though single readings can be large or run the other way.
Potency is the fitted concentration of half-maximal effect.

The assay in a line: Quantitative High-Throughput drug screen in 47 multiple myeloma cell lines against the NCATS MIPE library collection: NCIH929_DSMZ cell viability assay (AID 1918978). Note: nearly all actives have a fitted effect of over 35% in size. To be noted: NCI-H929 myeloma viability, CellTiter-Glo ATP, 48 h; series mostly up to 45.8 µM. An excerpt:
PI: Beverly A. Mock Ph.D.
Laboratory of Cancer Biology and Genetics,
Center for Cancer Research, National Cancer Institute,
National Institute of Health, Bethesda, Maryland
Drug resistance and disease progression are common in multiple myeloma (MM) patients, underscoring the need for new therapeutic combinations. […] We hypothesized that effective combinations would reduce MYC expression and enhance p16 activity. […] These preclinical data identify potentially useful drug combinations for evaluation in drug-resistant MM and reveal potential mechanisms of combined drug sensitivity.
Described herein is the primary MIPE qHTS used to cherrypick compounds. Validated compounds were then further tested for potential synergistic activiy.
[1] Peat TJ, Gaikwad SM, Dubois W, Gyabaah-Kessie N, Zhang S, Gorjifard S, Phyo Z, Andres M, Hughitt VK, Simpson RM, Miller MA, Girvin AT, Taylor A, Williams D, D'Antonio N, Zhang Y, Rajagopalan A, Flietner E, Wilson K, Zhang X, Shinn P, Klumpp-Thomas C, McKnight C, Itkin Z, Chen L, Kazandijian D, Zhang J, Michalowski AM, Simmons JK, Keats J, Thomas CJ, Mock BA. Drug combinations identified by high-throughput screening promote cell cycle transition and upregulate Smad pathways in myeloma. Cancer Lett. 2023 Aug 1;568:216284. doi: 10.1016/j.canlet.2023.216284. Epub 2023 Jun 24. PMID: 37356470; PMCID: PMC10408729.
SEQUENCE No. (e.g., 1, 2, 3, etc.); […] (e.g., Cells, Incubation, Reagent, etc.); VALUE and DESCRIPTION.
1; Cells; 5 uL; white, solid bottom 1536-well Greiner assay plate.
2; Compounds; 23 nL; Kalypsis pin tool (Wako USA) equipped with a 1536-well pin head to transfer to the assay plates.
3; Incubation; 48 hours; 37C incubation.
4; Reagent;5uL; CellTiter Glo (Promega).
5; Detector; 425V; Luminescence; Viewlux PerkinElmer.
NOTES (numbers refer to Sequence numbers above)
1. The cell-based screening methods employed in this study were like those previously published. Briefly, the corresponding myeloma cell lines were screened in 1,536-well plates with 500 cells, 5-uL per well for inhibition of cell viability (assessed by measuring ATP levels with CellTiterGlo).
2. NCATS MIPE 4.0 library of approved and investigational drugs were added using the Kalypsis pin tool. Wells treated with DMSO only for 100% viability and media only for 0% viability were used as controls.
3. The assay plates were covered and incubated for 48 hours in a 37C, 5% CO2 incubator with controlled humidity.
4. After 48 hours, CellTilter-GloTM luminescent substrate mix (Promega) reagent was added to the assay plate and plates we incubated for 5 min at room temperature.
5. Signal was measured as median relative luminescence units on a ViewLux (PerkinElmer) multiplate reader.
[1] Heske CM, Davis MI, Baumgart JT, Wilson K, Gormally MV, Chen L, Zhang X, Ceribelli M, Duveau DY, Guha R, Ferrer M, Arnaldez FI, Ji J, Tran HL, Zhang Y, Mendoza A, Helman LJ, Thomas CJ. Matrix Screen Identifies Synergistic Combination of PARP Inhibitors and Nicotinamide Phosphoribosyltransferase (NAMPT) Inhibitors in Ewing Sarcoma. Clin Cancer Res. 2017 Dec 1;23(23):7301-7311. doi: 10.1158/1078-0432.CCR-17-1121. Epub 2017 Sep 12. PMID: 28899971; PMCID: PMC6636827.
Background: In ATP-based viability assays light output follows the ATP content of the culture.
`Nc1ncnc2c1nc(Cl)n2[C@@H]1O[C@H](CO)[C@@H](O)[C@@H]1O`: the Potency was 8.33 µM (active).
Consider `COc1ccc2c3c1OC1C[C@@H](O)C=C[C@@]31CCN(C)C2` (stereo not given in full), for which the Potency was 16.6 µM (active).
For `Cc1c(O)cccc1C(=O)N[C@@H](CSc1ccccc1)[C@H](O)CN1C[C@H]2CCCC[C@@H]2C[C@@H]1C(=O)NC(C)(C)C` the value was 23.5 µM (active); for `CC(C)(C)C(=O)Oc1ccc2c(c1)nc(NC(=O)c1cccc([N+](=O)[O-])c1)n2CCCO`, “inactive”.
For `O=C(O)[C@H]1O[C@H](Oc2cc3oc(-c4ccccc4)cc(=O)c3c(O)c2O)[C@H](O)[C@@H](O)[C@H]1O` the value was “inactive”.
For `COc1ccc(-c2cc(=O)c3c(O)cc(O)cc3o2)cc1O` the value was 2.64 µM (active).
With `O=C(NC1CCOCC1)c1ccc(-c2cc(-c3cn[nH]c3-c3ccccn3)ccn2)cc1`, the Potency entry was “inactive”.
On to `CCc1ccc(OCc2ccccc2C(=O)Nc2ccc3nc(C)cc(N)c3c2)cc1`, for which the Potency is 1.05 µM (active).
With `CS(=O)c1ccc(-c2nc(-c3ccc(F)cc3)c(-c3ccncc3)[nH]2)cc1` (stereo not given) the figure was 5.4 µM (active); with `N#CC1(c2ccc(NC(=O)c3cccnc3NCc3ccncc3)cc2)CCCC1`, “inactive”; with `O=c1ccn([C@@H]2O[C@H](CO)[C@H](O)[C@H]2O)c(=O)[nH]1`, 7.43 µM (active).
With `C[C@H]1[C@H](NC(=O)C(=NOC(C)(C)C(=O)O)c2csc(N)n2)C(=O)N1S(=O)(=O)O` the entry was “inactive”; with `COc1ccc(-c2oc3c(CC=C(C)C)c(OC4O[C@H](CO)[C@@H](O)[C@H](O)[C@@H]4O)cc(O)c3c(=O)c2OC2O[C@@H](C)[C@H](O)[C@@H](O)[C@@H]2O)cc1` (stereo not given in full), 29.6 µM (active); with `O=C1C[C@@H](c2ccc(O)cc2)Oc2cc(O)cc(O)c21`, “inactive”.
With `NC1CCC(Nc2nc(Nc3ccc(C(=O)N4CCCCC4)cc3)c3ncn(-c4cccc(F)c4)c3n2)CC1` (stereo not given) the entry was “inactive”.
On to `COc1cc2ncnc(Nc3ccc(F)c(Cl)c3)c2cc1OCCCN1CCOCC1`, for which the Potency is 4.29 µM (active).
With `O=C(Nc1cc(Cl)cc2c1[nH]c1cnccc12)c1cccnc1` the figure was 1.87 µM (active).
For `CCC(CC)[C@H](NC(C)=O)[C@@H]1[C@H](O)[C@@H](C(=O)O)C[C@@H]1N=C(N)N` the value was “inactive”.
Consider `O=C(NOCC(O)CO)c1cc(Br)c(F)c(F)c1Nc1ccc(I)cc1F` (stereo not given), for which the Potency was 1.05 µM (active).
For `CCOc1ccc(Nc2nc(-c3c(C)nc4ccccn34)cs2)cc1` the value was 0.0526 µM (active); for `CN(C)Cc1ccc(-c2nc3cccc4c3n2CCNC4=O)cc1`, 18.7 µM (active).
`CC(C)C(C)C=CC(C)C1CCC2C3=CC=C4CC(O)CCC4(C)C3CCC21C` (stereo not given): the Potency entry is “inactive”.
With `NS(=O)(=O)c1ccc(NC2=CC(=O)c3ccccc3C2=O)cc1` the figure was 26.4 µM (active); with `COC[C@@H](c1ccc(C(F)(F)F)cc1)N1CCN(C2(C)CCN(C(=O)c3c(C)ncnc3C)CC2)C[C@H]1C`, 9.35 µM (active); with `O=C1c2c(O)cc(O)cc2O[C@H](c2cc(O)c(O)c(O)c2)[C@H]1O`, “inactive”.
With `Cc1[nH]c(C=C2C(=O)Nc3ccc(S(=O)(=O)Cc4c(Cl)cccc4Cl)cc32)c(C)c1C(=O)N1CCC[C@H]1CN1CCCC1` the figure was 8.33 µM (active); with `COC1CCC(N(C(=O)C2CCC(C)CC2)c2cc(C3=CCCCC3)sc2C(=O)O)CC1` (stereo not given), 23.5 µM (active); with `Cc1cnc(C(=O)O)c[n+]1[O-]`, “inactive”.
Turning to `COc1ccc(C2Sc3ccccc3N(CCN(C)C)C(=O)C2OC(C)=O)cc1` (stereo not given), the Potency entry is “inactive”.
With `C[C@@H]1CCN(C(=O)CC#N)C[C@H]1N(C)c1ncnc2[nH]ccc12` the entry was “inactive”; with `CCCCCN(C)CCC(O)(P(=O)(O)O)P(=O)(O)O`, “inactive”; with `O=C(O)C(O)Cc1ccc(O)c(O)c1` (stereo not given), “inactive”.
With `CC(=NNC(=S)N1CCC1)c1ccccn1` the entry was “inactive”; with `C[C@]12CCC3c4ccc(O)cc4CCC3C1CCC2=O` (stereo not given in full), “inactive”.
On to `N#C[C@H]1C[C@H]2C[C@@H]2N1C(=O)[C@@H](N)C12CC3CC(CC(O)(C3)C1)C2`, for which the Potency entry is “inactive”.
Turning to `Clc1ccc(C(c2ccc(Cl)cc2)n2cc[n+](CC(OCc3ccc(Cl)cc3Cl)c3ccc(Cl)cc3Cl)c2)cc1` (stereo not given), the Potency is 9.35 µM (active).
Consider `CCOC(=O)C1=C(N)Oc2ccc(Br)cc2C1C(C#N)C(=O)OCC` (stereo not given), for which the Potency was 20.9 µM (active).
For `COc1cc(O)c2c(c1)C(=O)c1cc(C)cc(O)c1C2=O` the value was “inactive”; for `N#Cc1ccc(NC(=O)Nc2ccccc2Br)c2n[nH]nc12`, 18.7 µM (active); for `Cc1ccc(F)c(NC(=O)Nc2ccc(-c3cccc4[nH]nc(N)c34)cc2)c1`, 9.35 µM (active).
